We go through 13 compounds from PubChem BioAssay (NCATS).

The target of assay [1] is Lysosomal acid glucosylceramidase (Homo sapiens) (UniProt P04062). Nature of the assay: Glucocerebrosidase-p2 (AID 348; in the data active means potency below about 10 µM; further: potency means the concentration at half of the fitted maximal effect). The note with it: purified GBA, blue fluorogenic substrate, 40 min. The method, boiled down: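 Normal human glucocerebrosidase (0.2 nM) with blue fluorogenic substrate (80 uM final) in citrate/phosphate pH 5.9 with 10mM sodium taurocholate, 0.01% tween-20; 40 min RT, NaOH/glycine stop; fluorescence Ex 365/Em 440; AC50 from a titration from 0.6 nM upwards.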
Lysosomal acid glucosylceramidase (Homo sapiens), sequence (P04062 whole entry, looked up): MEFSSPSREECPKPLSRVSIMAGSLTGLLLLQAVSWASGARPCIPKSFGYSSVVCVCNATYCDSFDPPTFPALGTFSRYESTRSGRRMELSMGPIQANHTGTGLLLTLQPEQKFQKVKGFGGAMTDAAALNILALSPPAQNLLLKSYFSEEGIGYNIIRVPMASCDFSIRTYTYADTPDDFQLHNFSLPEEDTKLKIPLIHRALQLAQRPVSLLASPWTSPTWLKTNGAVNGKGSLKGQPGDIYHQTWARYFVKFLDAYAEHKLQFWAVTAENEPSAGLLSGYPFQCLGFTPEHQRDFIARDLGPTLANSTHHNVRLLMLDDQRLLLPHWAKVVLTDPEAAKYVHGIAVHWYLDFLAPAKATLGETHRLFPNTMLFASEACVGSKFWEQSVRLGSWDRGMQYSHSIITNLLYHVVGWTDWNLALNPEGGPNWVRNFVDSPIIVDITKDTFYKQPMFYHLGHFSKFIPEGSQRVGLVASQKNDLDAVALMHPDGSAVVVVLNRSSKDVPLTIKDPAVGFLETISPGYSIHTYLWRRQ

A short description of assay [2]: Stat Signaling Pathway (AID 446).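 Further: ME-180 cervical cancer cells given 40 pM IL-6 alongside compound; SIE-controlled beta-lactamase reporter measured as 460/530 nm FRET emission ratio; on the % scale 0 is the no-effect control and ±100 the full control effect.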 The note with it: ME-180 SIE beta-lactamase reporter, IL-6 stimulated, 5 h. The method, boiled down: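 Compound effects on IL-6-induced STAT reporter activity were measured in ME-180 cells. After overnight culture, cells were co-treated with 40 pM IL-6 for 5 hrs before beta-lactamase substrate loading at room temperature.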
In assay [3] the target is Glucocorticoid receptor (Homo sapiens) (UniProt P04150). Nature of the assay: GR-GFP Redistribution (AID 450;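 active means compounds whose dose series gives a full or clear partial fitted curve of increased nuclear translocation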; further: potency means the concentration at half of the fitted maximal effect). The note with it: U2OS GR-GFP nuclear translocation, laser cytometry, 2 h.
Glucocorticoid receptor (Homo sapiens), sequence (P04150 whole entry, looked up): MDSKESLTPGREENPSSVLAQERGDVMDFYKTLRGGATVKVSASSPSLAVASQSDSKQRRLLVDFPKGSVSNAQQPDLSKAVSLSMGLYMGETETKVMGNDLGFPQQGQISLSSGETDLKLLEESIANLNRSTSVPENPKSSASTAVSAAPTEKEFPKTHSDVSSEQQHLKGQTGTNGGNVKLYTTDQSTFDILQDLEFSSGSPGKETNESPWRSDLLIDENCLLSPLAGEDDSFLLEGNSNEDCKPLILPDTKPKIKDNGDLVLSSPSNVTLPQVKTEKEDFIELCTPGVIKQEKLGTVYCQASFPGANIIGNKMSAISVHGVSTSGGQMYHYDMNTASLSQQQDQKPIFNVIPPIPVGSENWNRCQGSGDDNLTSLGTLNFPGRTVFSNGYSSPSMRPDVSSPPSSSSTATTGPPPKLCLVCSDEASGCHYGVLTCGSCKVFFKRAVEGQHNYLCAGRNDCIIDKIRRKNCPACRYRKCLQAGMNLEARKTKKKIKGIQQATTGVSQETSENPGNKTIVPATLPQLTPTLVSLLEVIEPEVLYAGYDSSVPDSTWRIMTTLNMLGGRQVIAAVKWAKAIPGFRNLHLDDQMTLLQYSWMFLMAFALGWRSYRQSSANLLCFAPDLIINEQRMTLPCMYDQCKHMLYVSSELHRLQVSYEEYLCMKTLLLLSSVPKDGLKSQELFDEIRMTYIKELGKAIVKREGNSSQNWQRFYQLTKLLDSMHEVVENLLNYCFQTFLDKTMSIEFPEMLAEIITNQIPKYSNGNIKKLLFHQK
For assay [4] the target is unchanged. Briefly: GR-EFC Redistribution (AID 451; calls by dose curve; further: potency means the concentration at half of the fitted maximal effect). The note with it: CHO-K1 GR-EFC translocation, beta-gal luminescence, 2 h. The method, boiled down:
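CHO-K1 cells expressing nuclear EA and GR-ED fragments of b-gal; compounds titrated up to 46 uM final, 2 h at 37 C. GR nuclear translocation read as complemented b-gal luminescence after 1 h RT detection.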

Assay [5] concerns the target Mitogen-activated protein kinase 10 (Mus musculus) (UniProt Q61831). Briefly: JNK3 AlphaScreen Assay (AID 530).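 Further: kinase came from lysate of stimulated human HepG2 cells; signal reports phosphorylation of biotinylated GST-cJun 1-79 at Ser73 with 10 µM ATP; on the % scale 0 is the no-effect control and ±100 the full control effect.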 The note with it: JNK3 lysate, c-Jun phosphorylation; series mostly up to 11.4 µM. The method, boiled down:
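HepG2 lysate (IL-1b/TNFa pre-activated) + biotin-GST-cJun 1-79 + anti-pSer73 cJun; cpd titration, 15 min RT; ATP 10 uM start; Tris pH 7.6, MgCl2, DTT, vanadate; beads in EDTA buffer; AlphaScreen.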
Background: Alpha assays give light when donor and acceptor beads are brought close together.

Assay [6] addresses 3',5'-cyclic-AMP phosphodiesterase 4B (Homo sapiens) (UniProt Q07343). Briefly: qHTS Assay for Inhibitors of PDE-IV (AID 607; active means well fitted activation curve with a large enough effect in the main read-out, with a control signal flat, not every such curve was filed as active; further: % of control where 0% means no effect). The note with it: HEK293 ACTOne CNG channel cells, membrane potential fluorescence; series mostly up to 22.9 µM. The method, boiled down: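 ACTOne HEK293 cells carry a modified cAMP-gated CNG channel and express endogenous PDE4; plated 1000 cells/well, compounds up to 22.9 uM final. Membrane-potential dye fluorescence (ex 535/em 590) was read; parental cells received 10 uM forskolin + 100 uM RO 20-1724.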

The nature of assay [7]: NFAT Signaling Pathway (AID 444).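 Further: carbachol stimulus at about its EC50 of 1 µM final; on the % scale 0 is the no-effect control and ±100 the full control effect.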 The note with it: Jurkat NFAT-bla M1, carbachol, beta-lactamase ratio, 5 h. The method, boiled down: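 Jurkat cells with NFAT-driven β-lactamase reporter and co-expressed M1 receptor, stimulated with carbachol (final 1 uM, ~EC50), compound titration, 5 h at 37 °C. CCF4 loaded 1 h at RT; 460/530 nm ratio gave %activity and AC50.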
Assay [8] has as its target Cytochrome P450 1A2 (Homo sapiens) (UniProt P05177). Briefly: p450-cyp1a2 (AID 410; calls by dose curve; further: potency means the concentration at half of the fitted maximal effect;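 on activity change, negative = inhibition: -100% = full effect of reference inhibitor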). The note with it: recombinant CYP1A2, luciferin-ME demethylation, luminescence; series mostly up to 11.4 µM. The method, boiled down: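 Read-out is luminescence from luciferin produced by CYP1A2 demethylation of Luciferin-ME (100uM, at Km). Detection reagent stopped the 60 min NADPH-dependent reaction; signals were normalized to 57 uM furafylline.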

Assay [9] addresses Cytochrome P450 3A4 (Homo sapiens) (UniProt P08684). Nature of the assay: qHTS Assay for Activators of Cytochrome P450 3A4 (AID 885; active means well fitted curve in the direction sought with a large enough effect; an effect the other way counts as inactive or inconclusive; further: nearly all actives have a fitted effect of over 65% in size). The note with it: recombinant CYP3A4, Luciferin-PPXE luminescence, 60 min; series mostly up to 11.4 µM. The method, boiled down: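 CYP3A4 activity: Luciferin-PPXE O-dealkylation, 25uM substrate, 200mM KPO4, RT throughout. Read-out is luciferase luminescence; higher values reflect activation.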
A general note: Quantitative high-throughput screening tests each substance at several concentrations.

Assay [10] can be described thus: qHTS Assay for Identification of Small Molecule Agonists for Hypoxia Response Element Signaling Pathway (AID 914; active means well fitted activation curve with a large enough effect in the signal ratio, with a control signal flat, not every such curve was filed as active; the % refers to the signal ratio; further: potency means the concentration at half of the fitted maximal effect). The note with it: ME-180 HRE-bla reporter, beta-lactamase ratio, CoCl2, 17 h; activation: stronger effect = higher value. The method, boiled down: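 HRE-bla ME-180 cells, overnight plating in Opti-MEM with 0.5% dialyzed FBS; cpd titration + EC50 CoCl2, 17 h, 37 degrees Celsius; CCF4 2.5 h RT; 460/530 nm ratio; AC50.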

Assay [11] concerns the target Cytochrome P450 2C19 (Homo sapiens) (UniProt P33261). Briefly: qHTS Assay for Inhibitors and Substrates of Cytochrome P450 2C19 (AID 899; active means well fitted curve in the direction sought with a large enough effect; an effect the other way counts as inactive or inconclusive; further: potency means the concentration at half of the fitted maximal effect; nearly all actives have a fitted effect of over 60% in size). The note with it: recombinant CYP2C19, luciferin-H EGE luminescence; series mostly up to 11.4 µM. The method, boiled down: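 5 nM human CYP2C19 with 10uM Luciferin-H EGE (at KM) in 50mM KPO4, compound preincubated 10 min at 37C, then NADPH regeneration for 60 min at 37C. Luciferin read by luminescence after detection reagent; normalized to 57uM ketoconazole as full inhibition.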

A short description of assay [12]: AP1 Signaling Pathway (AID 357). Further: on the % scale 0 is the no-effect control and ±100 the full control effect. The note with it: ME-180 (cervical carcinoma) AP-1-bla reporter, EGF-induced, beta-lactamase ratio, 5 h. The method, boiled down: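 Read-out was the 460nm/530nm emission ratio (excitation 405nm) after CCF4 loading for 2.5 hours at room temperature. Cells carried an AP-1-driven beta-lactamase reporter, were stimulated with EC50 EGF plus compound for 5 hours, and AC50 values came from titrations.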

For assay [13], the target named is ATP-dependent 6-phosphofructokinase (Trypanosoma brucei brucei) (UniProt O15648). Nature of the assay: qHTS Assay to Find Inhibitors of T. brucei phosphofructokinase: hit validation (AID 492961; active means well fitted curve in the direction sought with a large enough effect; an effect the other way counts as inactive or inconclusive). The note with it: T. brucei PFK, ADP-Glo luminescence; series mostly up to 51.4 µM. The method, boiled down:
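Compounds titrated; %activity normalized to 0x and 1x enzyme controls, curve-fitted. Readout: ADP-Glo luminescence after 45 min room-temperature reaction of 1.25 nM PFK, 0.1 mM ATP, 0.5 mM F6P, pH 8.0.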

Assay [14] in a line: qHTS profiling for inhibitors of Plasmodium falciparum proliferation (AID 504749; active means well fitted curve in the direction sought with a large enough effect; an effect the other way counts as inactive or inconclusive;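 further: 0% = DMSO vehicle and full inhibition = artemisinin control; nearly all actives have a fitted effect of over 60% in size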). The note with it: P. falciparum in erythrocytes, SYBR Green DNA, 72 h, at 28.7 µM (top of the series). The method, boiled down:
(§1)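 SYBR Green fluorescence (ex 485 nm, em 535 nm) reports parasite DNA after 72 h compound exposure of infected red cells at 0.3% parasitemia, 2.5% hematocrit; signal normalized to 0.29 uM artemisinin and vehicle wells.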

Assay [15] has as its system ATS189. The assay is described as above. The note with it: P. falciparum in erythrocytes, SYBR Green DNA, 72 h; series mostly up to 28.7 µM. The method, boiled down: as §1
The subject of assay [16] is CP192. The assay is described as above. The note with it: P. falciparum in erythrocytes, SYBR Green DNA, 72 h; series mostly up to 28.7 µM. The method, boiled down:
as §1

Assay [17] concerns W2. The assay is described as above. The note with it: P. falciparum in erythrocytes, SYBR Green DNA, 72 h; series mostly up to 28.7 µM. The method, boiled down: as §1
The mark [18] stands for this setting: at 7.69 µM (top of the series) unless noted.

“And” between values parts separate entries of the source, which are not always exact repeats. Equal values may be shown once. Unmarked numbers belong to inactive results. Inconclusive results are not listed. The source made the active and inactive calls. Unless noted, the call rests on the fitted dose curve; in most records, active means well fitted curve in either direction with a large enough effect (not every such curve was filed as active); inconclusive means small, poorly fitted or top-dose-only effect, or another doubt; inactive means flat fitted curve, though single readings scatter.

Cytochrome P450 3A4 (Homo sapiens), sequence (P08684 whole entry, looked up): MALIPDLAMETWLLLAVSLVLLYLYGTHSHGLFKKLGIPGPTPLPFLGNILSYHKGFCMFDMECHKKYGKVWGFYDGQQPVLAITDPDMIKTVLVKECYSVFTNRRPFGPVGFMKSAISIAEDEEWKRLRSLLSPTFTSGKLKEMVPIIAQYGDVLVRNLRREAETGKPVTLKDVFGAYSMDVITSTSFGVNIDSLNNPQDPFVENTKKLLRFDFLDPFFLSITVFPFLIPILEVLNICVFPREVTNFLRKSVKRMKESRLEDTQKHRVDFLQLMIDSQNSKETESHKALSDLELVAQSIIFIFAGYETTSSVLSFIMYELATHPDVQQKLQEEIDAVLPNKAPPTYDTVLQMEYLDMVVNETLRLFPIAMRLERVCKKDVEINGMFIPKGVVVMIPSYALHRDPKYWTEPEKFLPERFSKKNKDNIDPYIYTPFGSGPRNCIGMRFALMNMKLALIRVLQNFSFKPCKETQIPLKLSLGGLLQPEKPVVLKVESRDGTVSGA
Cytochrome P450 1A2 (Homo sapiens), sequence (P05177 whole entry, looked up): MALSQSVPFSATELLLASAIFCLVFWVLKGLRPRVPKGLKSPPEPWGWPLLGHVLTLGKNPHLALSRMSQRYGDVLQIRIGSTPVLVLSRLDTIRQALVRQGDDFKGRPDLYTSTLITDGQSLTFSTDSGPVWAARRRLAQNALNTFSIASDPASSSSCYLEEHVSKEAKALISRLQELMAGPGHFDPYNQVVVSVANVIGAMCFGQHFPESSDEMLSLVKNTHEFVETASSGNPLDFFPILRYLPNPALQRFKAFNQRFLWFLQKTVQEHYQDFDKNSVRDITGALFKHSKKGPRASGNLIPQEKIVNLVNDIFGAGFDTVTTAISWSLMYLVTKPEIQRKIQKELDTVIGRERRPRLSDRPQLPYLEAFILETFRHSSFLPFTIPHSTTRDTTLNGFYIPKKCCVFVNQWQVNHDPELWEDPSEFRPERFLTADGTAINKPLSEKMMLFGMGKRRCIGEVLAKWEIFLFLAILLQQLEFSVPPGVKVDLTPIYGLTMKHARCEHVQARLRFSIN
3',5'-cyclic-AMP phosphodiesterase 4B (Homo sapiens), sequence (Q07343 whole entry, looked up): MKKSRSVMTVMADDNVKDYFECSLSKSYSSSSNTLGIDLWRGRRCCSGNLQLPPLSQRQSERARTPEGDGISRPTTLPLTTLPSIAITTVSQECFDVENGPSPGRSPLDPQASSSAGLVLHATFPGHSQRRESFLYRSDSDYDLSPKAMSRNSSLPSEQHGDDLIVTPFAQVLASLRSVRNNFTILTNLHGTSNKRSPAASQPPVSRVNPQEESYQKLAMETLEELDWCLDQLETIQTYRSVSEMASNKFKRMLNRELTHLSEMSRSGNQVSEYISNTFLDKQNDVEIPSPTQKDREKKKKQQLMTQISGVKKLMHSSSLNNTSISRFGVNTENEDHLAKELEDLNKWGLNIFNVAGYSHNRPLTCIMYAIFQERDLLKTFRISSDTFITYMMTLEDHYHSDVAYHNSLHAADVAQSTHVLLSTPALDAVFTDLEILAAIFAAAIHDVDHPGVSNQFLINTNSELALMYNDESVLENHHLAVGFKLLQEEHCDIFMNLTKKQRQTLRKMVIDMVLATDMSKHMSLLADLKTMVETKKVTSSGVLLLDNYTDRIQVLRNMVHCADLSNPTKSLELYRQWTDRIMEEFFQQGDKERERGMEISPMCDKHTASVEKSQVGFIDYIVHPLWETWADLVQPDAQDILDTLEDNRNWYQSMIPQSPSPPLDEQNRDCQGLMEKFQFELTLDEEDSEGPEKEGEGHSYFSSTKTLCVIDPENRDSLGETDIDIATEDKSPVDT
ATP-dependent 6-phosphofructokinase (Trypanosoma brucei brucei), sequence (O15648 whole entry, looked up): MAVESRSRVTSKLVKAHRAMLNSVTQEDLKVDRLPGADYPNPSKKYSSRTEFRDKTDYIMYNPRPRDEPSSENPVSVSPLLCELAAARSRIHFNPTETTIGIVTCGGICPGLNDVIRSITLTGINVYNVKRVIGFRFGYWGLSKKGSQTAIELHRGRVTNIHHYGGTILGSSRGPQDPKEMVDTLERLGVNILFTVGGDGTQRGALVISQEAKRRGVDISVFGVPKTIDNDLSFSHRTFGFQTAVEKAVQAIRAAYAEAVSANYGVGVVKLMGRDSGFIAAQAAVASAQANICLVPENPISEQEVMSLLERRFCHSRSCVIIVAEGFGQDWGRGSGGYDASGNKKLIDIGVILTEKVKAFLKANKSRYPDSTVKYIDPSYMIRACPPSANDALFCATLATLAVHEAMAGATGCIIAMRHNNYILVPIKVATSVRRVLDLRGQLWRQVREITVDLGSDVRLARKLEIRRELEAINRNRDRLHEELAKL
Cytochrome P450 2C19 (Homo sapiens), sequence (P33261 whole entry, looked up): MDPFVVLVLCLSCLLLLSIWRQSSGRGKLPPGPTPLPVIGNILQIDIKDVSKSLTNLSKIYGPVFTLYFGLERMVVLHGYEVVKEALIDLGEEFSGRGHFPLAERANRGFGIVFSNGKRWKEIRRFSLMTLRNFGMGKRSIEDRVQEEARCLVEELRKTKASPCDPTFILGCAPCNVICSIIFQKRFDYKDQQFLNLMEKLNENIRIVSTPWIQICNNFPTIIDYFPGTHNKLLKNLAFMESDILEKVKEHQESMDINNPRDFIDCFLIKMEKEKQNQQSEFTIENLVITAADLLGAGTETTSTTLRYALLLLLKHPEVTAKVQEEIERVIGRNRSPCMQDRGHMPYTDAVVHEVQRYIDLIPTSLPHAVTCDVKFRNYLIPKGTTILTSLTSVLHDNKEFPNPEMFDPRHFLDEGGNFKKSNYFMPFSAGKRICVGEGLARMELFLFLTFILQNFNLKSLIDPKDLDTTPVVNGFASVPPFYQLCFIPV

Consider `CCC1=C(C[C@H]2NCCc3ccccc32)C[C@@H]2c3cc(OC)c(OC)cc3CCN2C1`, for which the Potency in assay [1] was over 11.4 µM; in [3] it was over 46 µM; in [4], over 9.22 µM. In addition, in assay [2] (setting [18]), the activity, negative = inhibition is -23.5%. For the same compound, the Potency result in [5] and in assay [6] was “inactive” in each case.

`COc1cccc(Nc2ncc3nc(CCc4ccccc4)c(=O)n(C[C@H]4CCCO4)c3n2)c1`: the results for the Potency in assay [1], in [3] and in assay [4] were over 11.4 µM, over 9.22 µM and over 46 µM, respectively. Moreover, in [7] (setting [18]), the activity change, negative = inhibition was -6.15%. Further, the activity, negative = inhibition in assay [2] (setting [18]) was -12.8%. Also, the Potency result in assay [5] is “inactive”.

Turning to `N#CCCn1c(=O)c(-c2cccs2)nc2cnc(Oc3cccc(Cl)c3)nc21`, the Potency in [1] was over 11.4 µM; in assay [8], 3.16 µM (active); in [3], over 9.22 µM; in assay [4] it was over 46 µM; in assay [10] it was 1.58 µM (active). Besides, the Potency entry in assay [5] and in assay [9] was “inactive” each time.

For the compound `COCCn1c(=O)c(-c2cccc(C#N)c2)nc2cnc(N3CCNCC3)nc21`, the Potency in [1] is over 11.4 µM; in assay [8], 10 µM (active); in assay [3], over 9.22 µM; in assay [4], over 46 µM; in assay [10] it was 3.16 µM (active). The Potency result in [5], in assay [6] and in [9] was “inactive” in each case.

For `O=c1c(-c2ccccc2)nc2cnc(N3CCOCC3)nc2n1-c1ccccc1`, the Potency in assay [1] was over 11.4 µM; in assay [8], 12.6 µM (active); in assay [3], over 9.22 µM; in [4], over 46 µM; in assay [10], 3.16 µM (active). Further, the Potency result in assay [6] and in assay [9] was “inactive” each time.

For the compound `Oc1c(Cl)cc(C(c2cc(Cl)c(O)c(Cl)c2)C(c2cc(Cl)c(O)c(Cl)c2)c2cc(Cl)c(O)c(Cl)c2)cc1Cl`, the Potency in assay [1] was 5.75 µM (active); in [8], 0.794 µM (active); in assay [3], over 46 µM; in [4] it was over 9.22 µM; in assay [11], 2.51 µM (active). For the same compound, the Potency result in [5] and in assay [6] was “inactive” throughout.

Turning to `Nc1ccc(N=Nc2ccc(-c3ccc(O)cc3)cc2)c2ccc(S(=O)(=O)O)cc12`, the Potency in assay [1] is over 11.4 µM; in assay [3], over 46 µM; in assay [4] it was over 9.22 µM. Moreover, in [8], the activity change, negative = inhibition was -17.8% [at 2.29 µM]. The Potency entry in [6] was “inactive”.

`N#CCCn1c(=O)c(-c2ccccc2)nc2cnc(Oc3cccc(Cl)c3)nc21`: the activity change, negative = inhibition was -25.4% in assay [12] (setting [18]) and -23.9% in [7] (setting [18]). Moreover, the Potency in assay [8] is 2.51 µM (active); in assay [3], over 9.22 µM; in [4] it was over 46 µM. Also, the activity, negative = inhibition in assay [2] (setting [18]) is -4.6%. Also, the Potency entry in [5] and in assay [6] was “inactive” throughout.

As for `N#C/C(=C\Nc1ccccn1)C(=O)C1CC1`, the figures for the activity change, negative = inhibition in [12] (setting [18]) and in [7] (setting [18]) were 7.75% and 5.1%, respectively. Also, the Potency was 1.26 µM (active) in [8], over 46 µM in [3] and over 9.22 µM in assay [4]. Besides, the activity, negative = inhibition in [2] (setting [18]) was 1.86%. Moreover, the Potency entry in assay [5] and in assay [6] was “inactive” each time.

With `O=[N+]([O-])c1ccc(NN=C2c3ccccc3Cc3ccccc32)c([N+](=O)[O-])c1`, the activity change, negative = inhibition in [12] (setting [18]) is 26.1%; in assay [7] (setting [18]) it was -1.66%. In addition, the figures for the Potency in assay [8], in assay [3] and in [4] were 0.794 µM (active), over 46 µM and over 9.22 µM, respectively. In addition, the activity, negative = inhibition in assay [2] (setting [18]) is 19.7%. In addition, the Potency result in [5] and in [6] was “inactive” throughout.

Take `CC(=O)N1CCN(c2ccc(OC[C@@H]3CO[C@@](Cn4ccnc4)(c4ccc(Cl)cc4Cl)O3)cc2)CC1`: the activity change, negative = inhibition in assay [12] (at 17.2 µM (top of the series)) was -18.1%; in assay [12] (at 38 µM (top of the series)) it was -10.5%; in [7] (at 17.2 µM (top of the series)), -5.42%; in assay [7] (at 38 µM (top of the series)), -20.5%. The activity, negative = inhibition in assay [2] (at 17.2 µM (top of the series)) was -12.7%; in assay [2] (at 38 µM (top of the series)) it was -11.9%; in assay [14] (parasite line A), -14.8%; in [14] (parasite line B) it was -14.2%. The Potency in assay [3] is > 46 µM and > 20.6 µM; in assay [4] it was > 46 µM and > 20.6 µM. The Potency result in assay [6], in [15], in [16] and in assay [17] was “inactive” in each case. For the same compound, the compound was classed as inactive in [13].

Turning to `O=C(O)/C(=C\c1ccccc1)c1ccccc1`, the activity change, negative = inhibition was 3.72% in assay [12] (setting [18]) and 1.44% in [7] (setting [18]). Besides, the Potency result in assay [8], in [5] and in assay [6] was “inactive” throughout. The activity, negative = inhibition in assay [2] (setting [18]) was -0.514%. Further, the Potency in [3] was over 46 µM; in assay [4], over 9.22 µM.

Turning to `COc1ncc2nc(-c3cc(F)cc(F)c3)c(=O)n(CCc3ccccc3)c2n1`, the Potency in assay [1] was over 11.4 µM; in assay [3] it was over 9.22 µM; in [4], over 46 µM. The Potency result in [5] was “inactive”.
